Hit rate of the full screen: of about 13,000 compounds, about 3,200 (25%) showed an effect of 50% or more. The list shows a part of the results.
Tested on: P. falciparum stage V gametocytes
Set-up: BacTiter-Glo ATP luminescence viability of purified stage V gametocytes in 384-well plates, per cent inhibition versus DMSO
Conditions: 48 h, 5 µM; inhibitor

SMILES | % Inhibition
CS(=O)(=O)c1ccc2c(c1)CCN(CCC1CCC(NC(=O)C(=Cc3cccc(C#N)c3)c3ccc(-c4ccccc4)cc3)CC1)CC2 (centres unmarked) [TCMDC-141427] | 78.58%
Oc1cccc(CCNCCCCCCNCCc2ccc(Cl)cc2)c1 [TCMDC-131285] | 116.7%
O=C(c1ccc(-c2cccc(-c3nc4cc(C(F)(F)F)ccc4[nH]3)c2)cc1)N1CCCCC1CN1CCC(O)C1 (stereo not drawn) [TCMDC-132348] | -20.7%
CCNc1cc(C(=O)N[C@@H](Cc2ccccc2)[C@H](O)CNC23CCC(CC2)CC3)cc(N2CCCCS2(=O)=O)c1 [TCMDC-135390] | 43.97%
Oc1c(Cl)cc(-c2ccccc2)cc1CNC1CCCCC1 [TCMDC-137170] | -21.36%
CCCCCC(C)(C)NC[C@@H](O)[C@H](Cc1ccccc1)NC(=O)c1cc(NCC)cc(N2CCCC2=O)c1 [TCMDC-138912] | 10.89%
COc1cc2nc(C)nc(Nc3ccc(Cc4ccccc4)cc3)c2cc1OC [TCMDC-131941] | 1.462%
O=c1ccc(CNc2nc(NCCc3ccccc3)nc3cc(Cl)ccc23)c[nH]1 [TCMDC-136510] | 52.65%
Cc1cc(C)cc(OCC(O)CN(CCN2CCOCC2)C(=O)Nc2ccc(Br)cc2)c1 (centres unmarked) [TCMDC-141491] | 2.41%
CCn1cc(CN2C(=O)C(c3ccccc3)(c3ccccc3)N=C2N)cn1 [TCMDC-136798] | 10.89%
O=C(/C=C/c1ccc(Cl)c(Cl)c1)NCCCCCN1CCC(NC(=O)c2ccc(F)c(F)c2)CC1 [TCMDC-135838] | -28.53%
CN1CCN(c2cccc(-c3nnc(-c4ccc(OCC(=O)NCc5ccc(C(F)(F)F)cc5)c([N+](=O)[O-])c4)o3)c2)CC1 [TCMDC-134942] | 2.294%
N#Cc1ccc(NC(=NC2Cc3ccccc3C2)Nc2cccc(Cl)c2Cl)c(O)c1 [TCMDC-140223] | -11.72%
O=C(Nc1cccc(-c2cccc(-c3nc4ccc(F)cc4[nH]3)c2)c1)c1cnc[nH]1 [TCMDC-136932] | -61.11%
COc1ccc2nc(N3CCNCC3)nc(NCCCc3ccccc3)c2c1 [TCMDC-138367] | 61.05%
CCN(CC)C(=NCCCCCCN=C(NC(=N)c1ccc(Cl)cc1)N(CC)CC)NC(=N)c1ccc(Cl)cc1 [TCMDC-131806] | 117.9%
Fc1ccc2[nH]c(-c3ccc(-c4ccc(CNCc5cnn(-c6ccccc6)n5)cc4)cc3)nc2c1.O=C(O)C(F)(F)F [TCMDC-132969] | 45.68%
Cc1ccc(-c2nc3cc(NC(=O)c4ccc([N+](=O)[O-])o4)ccc3o2)cc1Cl [TCMDC-123657] | 94.01%
CC(C)(C)c1cc(N=NC(=O)c2ccncc2)cc(C(C)(C)C)c1O [TCMDC-123490] | -20.54%
CC(=O)Nc1ccc(Nc2ncc([N+](=O)[O-])c(Nc3ccccc3C(N)=O)n2)cc1 [TCMDC-138731] | -8.61%
CCc1cn(C)c2c(N3CCCC3=O)cc(C(=O)N[C@@H](Cc3ccccc3)[C@H](O)CNC(C)(C)CCCC(C)C)cc12 [TCMDC-135199] | 78.23%
Oc1ccc(Br)cc1C(O)CNCc1ccccc1OCc1ccccc1 (stereo not drawn) [TCMDC-140564] | 21.06%
Cc1ccc(Cn2nc(N3CCNCC3)ccc2=O)cc1NC(=O)Nc1ccc(-c2ccccc2)cc1 [TCMDC-132580] | 107.8%
CCOC(=O)c1[nH]c2ccc(F)cc2c1NC(=O)CN1CCN(c2cccc(C(F)(F)F)c2)CC1 [TCMDC-124048] | -41.18%
CC(C)(C)c1ccc(CNCCOc2ccc(Nc3nnc(-c4ccc(-c5ncc[nH]5)cc4)o3)c3ccccc23)cc1 [TCMDC-138667] | -26.34%

SMILES | % Inhibition
CCc1c(CCNCCCCCCNCCc2ccc([N+](=O)[O-])cc2)ccc(O)c1O [TCMDC-132067] | 69.46%
COc1ccc(CN2CCCN(Cc3cccc(NC(=O)c4ccc(-c5ccccc5)cc4)c3)CC2)cc1 [TCMDC-141839] | 80.31%
CN1CCN(CCNc2c3ccccc3nc3c2ccc2ccccc23)CC1 [TCMDC-137723] | 92.22%
CN1CCN(c2ccc3nc(-c4ccc(Cc5cc(Cl)ccc5OCc5ccccc5)o4)[nH]c3c2)CC1 [TCMDC-136708] | -32.6%
Cc1cccc(CN2CCC(C(=O)Nc3ccc(-c4nc5ccccc5[nH]4)cc3)CC2)n1 [TCMDC-124614] | -28.63%
CCCc1cn2c3c(cc(C(=O)N[C@@H](Cc4ccccc4)[C@H](O)CNC4CCCCC4)cc13)N(CC)S(=O)(=O)CC2 [TCMDC-135773] | 81.38%
COc1cc2nc(N3CCC(CNC(=O)c4ccc(-c5ccc(C(=O)N(C)C)cc5)c(OCCO)c4)CC3)nc(N)c2cc1OC [TCMDC-138742] | 39.21%
CN(C)CCN(C)C(=O)c1cc(-c2ccncc2)c(-c2ccc(Cl)c(O)c2)o1 [TCMDC-141393] | -25.23%
CCCOc1cc(NC(=O)Nc2ccnc3ccccc23)cc(OCCC)c1 [TCMDC-139491] | 3.955%
CC(C)CNCc1cccc(-c2cccc(CN(C(=O)Nc3ccccc3)C3CCN(Cc4ccccc4)CC3)c2)c1 [TCMDC-140584] | 53.9%
COc1ccc(Cn2c(N3CCN(S(=O)(=O)c4ccc(OC)cc4)CC3)nc3c2c(=O)n(CC2CC2)c(=O)n3CC2CC2)cc1 [TCMDC-138935] | -17.86%
CC(CON1C(N)=NC(N)=NC1(C)C)Cc1ccc(Cl)cc1Cl (centres unmarked) [TCMDC-131712] | 20.42%
O=C(Nc1cccc(CN2CCCN(CC3CC3)CC2)c1)c1ccc(-c2ccccc2)cc1 [TCMDC-141846] | -26.45%
O=C(N[C@@H](Cc1ccccc1)C(=O)NC1CCCCCC1)c1ccc(O)c(-c2ccc(Cl)c(Cl)c2)c1 [TCMDC-140845] | 40.83%
COc1cc2c(cc1OC)C(C)(C)CN1Cc3c(c(CO)c(OC)c(OC)c3OC)CC21 (centres unmarked) [TCMDC-137250] | -48.53%
Cn1nc(-c2ccc(NC(=O)Nc3ccc4ccccc4c3)c(F)c2)c2cnc(NCCN3CCOCC3)nc21 [TCMDC-141561] | 17%
O=C(/C=C/c1ccc(Cl)c(Cl)c1)NCCCCCN1CCCN(C(=O)Nc2ccc(OC(F)F)cc2)CC1 [TCMDC-135756] | -55.78%
CC(C)C[C@H](NC(=O)c1ccc(F)cc1)C(=O)N[C@H](/C=N/NC(=O)c1ccccc1)CCc1ccccc1 [TCMDC-135680] | -1.54%
CC(=O)c1cccc2[nH]c(C(=O)NC3CCC(CCN4CCc5ccc(C#N)cc5C4)CC3)cc12 (centres unmarked) [TCMDC-139218] | 4.712%
CCCNCc1ccc(-c2ccc(CN(C(=O)c3nn(-c4ccccc4)nc3C)C3CC3)cc2)nc1 [TCMDC-141550] | 42.93%
Cc1cc(N2CCCC2)nc(/N=C(\N)Nc2cccc(C(F)(F)F)c2)n1 [TCMDC-138509] | 20.83%
CCN(CCCN1CCCCC1)c1cc(C)nc(Nc2ccc(C)cc2C(F)(F)F)n1 [TCMDC-132444] | -24.78%
COc1ccc2ncc(F)c([C@@H](O)CN3CCC(NCc4cc5c(cn4)OCS5)CC3)c2c1 [TCMDC-135862] | 14.45%
NCCCOc1cnc(-c2ccccc2)c2nc(-c3nonc3N)n(CCc3ccccc3)c12 [TCMDC-136216] | 116.7%
O=C(Nc1cc(C(F)(F)F)cc(C(F)(F)F)c1)c1cc(Cl)ccc1O [TCMDC-125465] | 22.2%

Source: PMC4552634, “A New Set of Chemical Starting Points with Plasmodium falciparum Transmission-Blocking Potential for Antimalarial Drug Discovery” (PLoS ONE, 2015)
